# Data as given in PubChem BioAssay AID1159580 (chemical genetic matrix, 2015).
# Screen size: about 5,500 compounds; about 2,000 (36%) were called active. Inconclusive results (about 18%) are left out. The list shows a part of the results. A number with no mark means an inactive call. No stated cut-off is given here; in the data, active means normalized growth mostly below about 0.91 (no sharp cut-off); inconclusive means no clear call, values can overlap the other calls; inactive means mostly above about 0.92.
# Assay: chemical genetic growth profiling, strain panel (AID 1159580);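 further: tested at 20 µM; growth read once vehicle control cultures reached saturation at 30 °C; 1 = growth at the plate median or of vehicle wells; lower values mean less growth of the strain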
# Settings: growth OD
compound,measurement,setting,value
CCC(c1ccc(O)cc1)C(CC)c1ccc(O)cc1 (stereo not drawn),normalized growth,"S. cerevisiae deletion strains, locus YJR075W, strain HOC1, active compounds read low",1.01
same,normalized growth,"S. cerevisiae deletion strains, locus YKL009W, strain mrt4, active compounds read low",0.871 (active)
same,normalized growth,"S. cerevisiae deletion strains, locus YKL068W, active compounds read low",0.99
same,normalized growth,"S. cerevisiae deletion strains, locus YKL085W, strain MDH1 (second series), active compounds read low",0.984
same,normalized growth,"S. cerevisiae deletion strains, locus YKL085W, strain MDH1, active compounds read low",0.984
same,normalized growth,"S. cerevisiae deletion strains, locus YKL160W, strain elf1, active compounds read low",0.928
same,normalized growth,"S. cerevisiae deletion strains, locus YKL190W, strain CNB1, active compounds read low",0.994
same,normalized growth,"S. cerevisiae deletion strains, locus YKR001C, strain vps1, active compounds read low",0.99
same,normalized growth,"S. cerevisiae deletion strains, locus YKR026C, strain gcn3, active compounds read low",0.982
same,normalized growth,"S. cerevisiae deletion strains, locus YKR091W, strain srl3, active compounds read low",1
same,normalized growth,"S. cerevisiae deletion strains, locus YLL001W, strain dnm1, active compounds read low",0.943
same,normalized growth,"S. cerevisiae deletion strains, locus YLL026W, active compounds read low",0.862 (active)
same,normalized growth,"S. cerevisiae deletion strains, locus YLL041C, strain sdh2, active compounds read low",0.976
same,normalized growth,"S. cerevisiae deletion strains, locus YLR027C, strain aat2, active compounds read low",0.829 (active)
same,normalized growth,"S. cerevisiae deletion strains, locus YLR039C, strain RIC1, active compounds read low",0.6 (active)
same,normalized growth,"S. cerevisiae deletion strains, locus YLR058C, strain SHM2, active compounds read low",1
same,normalized growth,"S. cerevisiae deletion strains, locus YLR102C, strain apc9, active compounds read low",1.01
same,normalized growth,"S. cerevisiae deletion strains, locus YLR221C, strain rsa3, active compounds read low",0.828 (active)
same,normalized growth,"S. cerevisiae deletion strains, locus YLR258W, strain gsy2, active compounds read low",0.902 (active)
same,normalized growth,"S. cerevisiae deletion strains, locus YLR262C, strain YPT6 (second series), active compounds read low",0.396 (active)
same,normalized growth,"S. cerevisiae deletion strains, locus YLR262C, strain YPT6, active compounds read low",0.575 (active)
same,normalized growth,"S. cerevisiae deletion strains, locus YLR268W, strain sec22, active compounds read low",0.912
same,normalized growth,"S. cerevisiae deletion strains, locus YLR320W, strain mms22, active compounds read low",0.868 (active)
same,normalized growth,"S. cerevisiae deletion strains, locus YLR330W, strain CHS5, active compounds read low",1.01
same,normalized growth,"S. cerevisiae deletion strains, locus YLR342W, strain FKS1 (second series), active compounds read low",0.962
same,normalized growth,"S. cerevisiae deletion strains, locus YLR342W, strain FKS1, active compounds read low",0.938
same,normalized growth,"S. cerevisiae deletion strains, locus YLR357W, strain rsc2, active compounds read low",0.984
same,normalized growth,"S. cerevisiae deletion strains, locus YLR370C, strain arc18, active compounds read low",0.993
same,normalized growth,"S. cerevisiae deletion strains, locus YLR371W, strain rom2, active compounds read low",1.01
same,normalized growth,"S. cerevisiae deletion strains, locus YLR384C, strain iki3, active compounds read low",1.01
same,normalized growth,"S. cerevisiae deletion strains, locus YLR418C, strain cdc73, active compounds read low",0.871
same,normalized growth,"S. cerevisiae deletion strains, locus YML016C, strain PPZ1, active compounds read low",0.996
same,normalized growth,"S. cerevisiae deletion strains, locus YML032C, strain rad52, active compounds read low",0.935
same,normalized growth,"S. cerevisiae deletion strains, locus YML120C, strain ndi1, active compounds read low",0.733 (active)
same,normalized growth,"S. cerevisiae deletion strains, locus YML124C, strain tub3, active compounds read low",1.01
same,normalized growth,"S. cerevisiae deletion strains, locus YMR058W, strain fet3, active compounds read low",0.864 (active)
same,normalized growth,"S. cerevisiae deletion strains, locus YMR078C, strain ctf18, active compounds read low",0.994
same,normalized growth,"S. cerevisiae deletion strains, locus YMR125W, strain sto1, active compounds read low",1.01
same,normalized growth,"S. cerevisiae deletion strains, locus YMR129W, active compounds read low",0.957
same,normalized growth,"S. cerevisiae deletion strains, locus YMR205C, strain PFK2, active compounds read low",0.844 (active)
same,normalized growth,"S. cerevisiae deletion strains, locus YMR223W, strain ubp8, active compounds read low",0.94
same,normalized growth,"S. cerevisiae deletion strains, locus YMR231W, strain pep5, active compounds read low",1.01
same,normalized growth,"S. cerevisiae deletion strains, locus YMR263W, strain SAP30, active compounds read low",0.973
same,normalized growth,"S. cerevisiae deletion strains, locus YMR307W, strain GAS1, active compounds read low",0.592 (active)
same,normalized growth,"S. cerevisiae deletion strains, locus YNL067W, strain RPL9B, active compounds read low",0.956
same,normalized growth,"S. cerevisiae deletion strains, locus YNL071W, strain lat1, active compounds read low",0.786 (active)
same,normalized growth,"S. cerevisiae deletion strains, locus YNL128W, strain TEP1, active compounds read low",1.02
same,normalized growth,"S. cerevisiae deletion strains, locus YNL153C, strain GIM3, active compounds read low",0.982
same,normalized growth,"S. cerevisiae deletion strains, locus YNL209W, strain ssb2, active compounds read low",0.976
same,normalized growth,"S. cerevisiae deletion strains, locus YNL233W, strain BNI4, active compounds read low",0.974
same,normalized growth,"S. cerevisiae deletion strains, locus YNL248C, strain rpa49, active compounds read low",0.942
same,normalized growth,"S. cerevisiae deletion strains, locus YNL250W, strain rad50, active compounds read low",0.985
same,normalized growth,"S. cerevisiae deletion strains, locus YNL271C, strain bni1, active compounds read low",0.985
same,normalized growth,"S. cerevisiae deletion strains, locus YNL298W, strain CLA4, active compounds read low",0.912
same,normalized growth,"S. cerevisiae deletion strains, locus YNL307C, strain MCK1, active compounds read low",0.877 (active)
same,normalized growth,"S. cerevisiae deletion strains, locus YNL322C, strain KRE1 (second series), active compounds read low",0.985
same,normalized growth,"S. cerevisiae deletion strains, locus YNL322C, strain KRE1, active compounds read low",1.01
same,normalized growth,"S. cerevisiae deletion strains, locus YNR049C, strain mso1, active compounds read low",1
same,normalized growth,"S. cerevisiae deletion strains, locus YNR052C, strain pop2, active compounds read low",0.938
same,normalized growth,"S. cerevisiae deletion strains, locus YOL006C, strain TOP1, active compounds read low",0.769
same,normalized growth,"S. cerevisiae deletion strains, locus YOL012C, strain htz1",1.31
same,normalized growth,"S. cerevisiae deletion strains, locus YOL147C, strain pex11, active compounds read low",0.997
same,normalized growth,"S. cerevisiae deletion strains, locus YOR001W, strain rrp6, active compounds read low",0.808 (active)
same,normalized growth,"S. cerevisiae deletion strains, locus YOR061W, strain CKA2, active compounds read low",0.984
same,normalized growth,"S. cerevisiae deletion strains, locus YOR069W, strain VPS5, active compounds read low",0.999
same,normalized growth,"S. cerevisiae deletion strains, locus YOR070C, strain gyp1, active compounds read low",0.942
same,normalized growth,"S. cerevisiae deletion strains, locus YOR080W, strain dia2, active compounds read low",0.974
same,normalized growth,"S. cerevisiae deletion strains, locus YOR083W, strain WHI5, active compounds read low",0.899
same,normalized growth,"S. cerevisiae deletion strains, locus YOR106W, strain vam3, active compounds read low",0.804 (active)
same,normalized growth,"S. cerevisiae deletion strains, locus YOR136W, strain idh2, active compounds read low",0.996
same,normalized growth,"S. cerevisiae deletion strains, locus YOR144C, strain elg1, active compounds read low",1.01
same,normalized growth,"S. cerevisiae deletion strains, locus YOR184W, strain ser1, active compounds read low",0.761 (active)
same,normalized growth,"S. cerevisiae deletion strains, locus YOR265W, strain rbl2, active compounds read low",0.966
same,normalized growth,"S. cerevisiae deletion strains, locus YOR270C, strain vph1, active compounds read low",0.792
same,normalized growth,"S. cerevisiae deletion strains, locus YOR290C, strain snf2, active compounds read low",0.953
same,normalized growth,"S. cerevisiae deletion strains, locus YOR316C, strain cot1, active compounds read low",1.01
same,normalized growth,"S. cerevisiae deletion strains, locus YPL051W, strain arl3, active compounds read low",0.849 (active)
same,normalized growth,"S. cerevisiae deletion strains, locus YPL055C, strain LGE1, active compounds read low",0.979
same,normalized growth,"S. cerevisiae deletion strains, locus YPL078C, strain atp4, active compounds read low",0.895
same,normalized growth,"S. cerevisiae deletion strains, locus YPL106C, strain sse1, active compounds read low",0.93
same,normalized growth,"S. cerevisiae deletion strains, locus YPL240C, strain hsp82, active compounds read low",0.971
same,normalized growth,"S. cerevisiae deletion strains, locus YPL241C, strain CIN2, active compounds read low",0.998
same,normalized growth,"S. cerevisiae deletion strains, locus YPR119W, strain clb2, active compounds read low",1
same,normalized growth,"S. cerevisiae deletion strains, locus YPR141C, strain kar3, active compounds read low",0.994
same,normalized growth,"S. cerevisiae deletion strains, locus YPR163C, strain tif3, active compounds read low",1.02
same,normalized growth,"S. cerevisiae deletion strains, locus YPR167C, strain met16, active compounds read low",0.987
same,normalized growth,"S. cerevisiae deletion strains, strain wtn01, active compounds read low",0.959
same,normalized growth,"S. cerevisiae strains, strain wild type, active compounds read low",0.995
